According to PubChem BioAssay (NCATS):
Records with an inconclusive call do not appear. A number with no mark means an inactive call. The source made the active and inactive calls. Calls come from the whole dose curve; as a rule, active = well fitted inhibition curve with a large enough effect in the repeat runs; inconclusive = weak or mixed curves; inactive = flat fitted curve, though single readings scatter. Where a SMILES comes first, the peptide text is derived from it.

Each compound was assayed against Cytochrome P450 2D6 (Homo sapiens) (UniProt P10635) (assay: Cytochrome P450 family 2 subfamily D member 6 (CYP2D6) small molecule antagonists: luciferase biochemical (cell-free) qHTS assay (AID 1645840; note: nearly all actives have a fitted effect of over 55% in size)). Settings: P450-Glo CYP2D6 enzyme, luciferin luminescence, 1 h; series mostly up to 57.4 µM; activity change, negative = inhibition: at the top concentration.
Experimental: National Center for Advancing Translational Sciences [NCATS] Assay Overview: Cytochrome P450 (CYP) enzymes are membrane-bound hemeproteins that play a key role in metabolism of drugs and xenobiotics. Assaying the effect of chemicals on CYP isozymes is useful to minimize the adverse drug reactions and toxicities in drug development process. Chemical compounds were tested for their effect on CYP enzyme activities by using P450-Glo (TM) screening systems (Promega Corporation, Madison, WI). These systems provide a luminescent method containing proluciferin substrates and are converted to luciferin products by CYP isozymes. The luciferin products formed are detected with a luciferin detection reagent, and the amount of light produced is proportional to CYP activity. P450-Glo (TM) CYP2D6 screening system (Catalog. No. V9890) was used to detect the compounds that interfere in CYP2D6 activity.
Assay Protocol Summary: Two ul of enzyme-substrate mix was dispensed into medium binding white/solid 1536-well plates (Greiner Bio-One North America Inc., Monroe, NC) using a Flying Reagent Dispenser (FRD, Aurora Discovery, San Diego, CA). […] The assay plates were incubated at room temperature for 10 min. Then 2 ul of NADPH regeneration solution was added to each well of the assay plates using an FRD and incubated at room temperature for 1 h. The reaction was stopped by adding 4 ul of detection reagent using an FRD and after 20 min incubation at room temperature, the luminescence signal was measured using a ViewLux plate reader (Perkin Elmer, Shelton, CT). Data were expressed as relative luminescence units.
% is set by controls: 0 for no effect and ±100 for the full control effect; potency is the fitted concentration of half-maximal effect.

Sequence of Cytochrome P450 2D6 (Homo sapiens) (P10635 whole entry, looked up): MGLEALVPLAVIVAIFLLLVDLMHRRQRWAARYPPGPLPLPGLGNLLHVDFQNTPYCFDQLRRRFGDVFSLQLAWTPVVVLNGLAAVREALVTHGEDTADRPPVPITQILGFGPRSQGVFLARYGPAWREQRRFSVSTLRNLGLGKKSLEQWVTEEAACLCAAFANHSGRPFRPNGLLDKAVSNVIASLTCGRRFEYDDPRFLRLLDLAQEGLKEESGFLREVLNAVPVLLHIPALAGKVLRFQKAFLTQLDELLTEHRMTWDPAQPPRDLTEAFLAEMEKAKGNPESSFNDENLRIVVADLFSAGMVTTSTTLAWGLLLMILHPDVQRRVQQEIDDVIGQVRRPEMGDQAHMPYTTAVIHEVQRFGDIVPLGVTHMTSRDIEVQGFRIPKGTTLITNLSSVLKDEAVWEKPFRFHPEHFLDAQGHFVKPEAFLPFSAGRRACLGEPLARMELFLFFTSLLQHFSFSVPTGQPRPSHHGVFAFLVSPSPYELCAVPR

Row | SMILES | activity change, negative = inhibition | Potency
1 | CC(=O)N[C@@H](CO)C(=O)N[C@@H](CC(=O)O)C(=O)N[C@@H](CCCCN)C(=O)N1CCC[C@H]1C(=O)O (Ac-SDKP-OH) | 1.7% | –
2 | O=S(=O)(O)c1ccc2nc(-c3ccccc3)[nH]c2c1 | – | 9.77 µM (active)
3 | COc1ccc(CCC(C)=O)cc1 | 1.36% | –
4 | CC(C)OC(=O)c1cc2c(OCC(O)CNC(C)(C)C)cccc2[nH]1 (stereo not given) | – | 11 µM (active)
5 | CC(C)=CCC/C(C)=C/CC/C(C)=C/C(=O)OCC(=O)[C@@]1(O)CC[C@H]2[C@@H]3CCC4=CC(=O)C=C[C@]4(C)[C@H]3[C@@H](O)C[C@@]21C | -17.4% | –
6 | NS(=O)(=O)c1ccc(N2CCCCS2(=O)=O)cc1 | 8.78% | –
7 | N#CSCC(=O)O | 2.62% | –
8 | CCCCCCCCCCCCCC[N+](C)(C)C | – | 3.09 µM (active)
9 | CCC(C(=O)NC(=O)NC(C)=O)c1ccccc1 (stereo not given) | 9.54% | –
10 | Cc1cccc(N(C)C(=S)Oc2ccc3c(c2)C2CCC3C2)c1 (stereo not given) | -1.48% | –
11 | CCC[C@H](N[C@@H](C)C(=O)N1[C@H](C(=O)O)C[C@@H]2CCCC[C@@H]21)C(=O)OCC | 4.33% | –
12 | Nc1ncnc2nc[nH]c12 | 11.6% | –
13 | CCN(CC)CCN | 4.97% | –
14 | CC(C)(C)C1CCC(CC2=C(O)c3ccccc3C(=O)C2=O)CC1 (stereo not given) | 4.32% | –
15 | CC(=O)Nc1ccc(S(=O)(=O)Nc2cc(C)on2)cc1 | -2.01% | –
16 | CC(C)NC(=O)c1ccc(C=O)cc1 | 4.84% | –
17 | CCCOc1ccc2c(c1)CC[C@@H]1[C@@H]2CC[C@]2(C)C(OC)CC[C@@H]12 (stereo not given in full) | – | 15.5 µM (active)
18 | NC(=O)NC1N=C([O][Al])NC1=O (stereo not given) | – | 13.8 µM (active)
19 | CO/N=C(/C(=O)N[C@@H]1C(=O)N2C(C(=O)O)=C(Cn3nnc(C)n3)CS[C@H]12)c1csc(N)n1 | 4.39% | –
20 | CCCCC/C=C\C/C=C\CCCCCCCC(=O)NC(C)c1ccccc1 (stereo not given) | – | 3.89 µM (active)

Row | SMILES | activity change, negative = inhibition | Potency
21 | Nc1nc2ccccc2n1Cc1ccc(F)cc1 | – | 0.0977 µM (active)
22 | CC(C)(C)c1cc(C=O)cc(C(C)(C)C)c1O | 0.522% | –
23 | CCOc1c(N2CCOCC2)cnn(C)c1=O | 5.78% | –
24 | CCN(CC)C(=O)C1CN2CCc3cc(OC)c(OC)cc3C2CC1OC(C)=O (stereo not given) | 0.125% | –
25 | Cc1c(C)c2c(c(C)c1OC(=O)CCC(=O)OCCO)CC[C@@](C)(CCC[C@H](C)CCC[C@H](C)CCCC(C)C)O2 | – | 12.3 µM (active)
26 | C=CCOc1cc(Cl)ccc1C(=O)NCCN(CC)CC | – | 0.275 µM (active)
27 | Cc1nc(N)nc(N)c1-c1ccc(Cl)c(Cl)c1 | – | 0.871 µM (active)
28 | C1=CC2C3C=CC(C3)C2C1 (stereo not given) | 3.5% [at 115 µM] | –
29 | Cc1c(N)cccc1C(F)(F)F | 1.3% | –
30 | O=C(CCCCC(=O)Nc1c(I)cc(I)c(C(=O)O)c1I)Nc1c(I)cc(I)c(C(=O)O)c1I | 3.5% | –
31 | NC(=O)COCCN1CCN(C(c2ccccc2)c2ccc(Cl)cc2)CC1 (stereo not given) | -4.44% | –
32 | CN1N=C(C(N)=O)CCC1=O | 1.42% | –
33 | CO/N=C(/C(=O)N[C@@H]1C(=O)N2C(C(=O)[O-])=C(C[n+]3ccn4ncccc43)CS[C@H]12)c1nsc(N)n1 | -3.3% | –
34 | COc1ccc2nc(SCc3ncc(C)c(OC)c3C)[nH]c2c1 | – | 12.3 µM (active)
35 | CCCCN(CCCC)C(C(N)=O)c1ccc(OC)cc1 (stereo not given) | – | 0.776 µM (active)
36 | CC(C)C(=O)Nc1cccc(C2CN3CCSC3=N2)c1 (stereo not given) | -6.74% | –
37 | CC(C)(C)C(=O)OCOC(=O)C1N2C(=O)CC2S(=O)(=O)C1(C)C (stereo not given) | 4.4% | –
38 | O=C(O)[C@H](O)[C@@H](O)[C@H](O[C@@H]1O[C@H](CO)[C@H](O)[C@H](O)[C@H]1O)[C@H](O)CO | 3.96% | –
39 | O=C(Oc1ccccc1)c1ccccc1O | 9.59% | –
40 | Cc1ccc2c(Cl)cc(Cl)c(O)c2n1 | 14% | –
